Bioassay records (PubChem)
An excerpt weighted towards active compounds, which were near 4.1% of everything screened.
Peg3 promoter – Peg3 promoter activity inhibition; HeLa PEG-Prom luciferase reporter, luminescence, overnight; inhibition, % at 20 µM; hit rate 1.7% among 360,000;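 active means inhibition of at least 50% at 20 µM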
MITF TRPM1 inh – inhibitors of MITF-driven TRPM1 promoter in melanoma cells. SK-MEL-5 TRPM1 promoter luciferase, 24 h. inhibition, % at 12.5 µM. hit rate 0.83% among 330,000. AID 488899;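 active means mean inhibition across replicates of 60% or more, whatever share of single replicates reaches that level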
EBV LMP1 NFkB – reduces LMP1-driven NF-kappaB luciferase signal; hit rate 0.69% among 350,000; LMP1-induced NF-kappaB luciferase reporter cells, luminescence; AID 504558; inhibition, % at 12.5 µM; in the data active means inhibition above about 41%;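 further: 0% = neutral control wells and 100% = reference inhibitor control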
TROY signal inh – inhibitors of TROY-dependent NF-kB signaling | AID 1347056 | Q293 LMP1-TROYcd NF-kB luciferase reporter, 4 h | inhibition, % at 10 µM | hit rate 0.98% among 360,000;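 active means compounds whose plate-normalised and pattern-corrected inhibition of the luciferase reporter signal at the single screening dose is 50% or more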
Shn3 3UTR inh – Schnurri-3 reporter inhibition in Clone20 osteoblasts; hit rate 0.52% among 360,000; Clone20 osteoblast Shn3 3'UTR firefly luciferase, 24 h; inhibition, % at 12.5 µM;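 active means mean inhibition of at least 75% with every replicate also reaching 75%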;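 further: 0% = median of neutral control wells and 100% = pilot-screen positive control compound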
TWEAK-Fn14 inh – inhibitors of TWEAK-Fn14 interaction signaling; TWEAK-stimulated Fn14 reporter cells, luciferase luminescence, 8 h; inhibition, % at 10 µM; hit rate 2% among 360,000; in the data active means inhibition above about 50%
The depositor's hits bear a star; x = not tested or not shown.

SMILES	Peg3 promoter	MITF TRPM1 inh	EBV LMP1 NFkB	TROY signal inh	Shn3 3UTR inh	TWEAK-Fn14 inh
O=[N+]([O-])c1ccc(Sc2nc3ccccc3o2)c([N+](=O)[O-])c1	96.9*	86.7*	15.1	23.0	97.9*	57.6*
O=C(NCc1ccccn1)[C@@H]1CCCN1C(=O)[C@@H]1CCCN1C(=O)c1c(F)cccc1F	x	x	x	1.1	x	4.8
O=C(OCc1cn([C@H]2CN(CC3CCCCC3)[C@@H](c3ccc(Cl)cc3)C[C@@H]2O)nn1)c1ccccc1	48.2	x	4.9	-5.2	30.3	16.0
O=C(O)c1cn2c3c(ccc(Cl)c3c1=O)OCC2	7.6	-2.3	51.5*	13.0	-10.5	-6.0
FC(F)(F)c1cc(N2CCNCC2)c2ccccc2n1	7.7	6.3	15.5	24.2	18.6	-0.1
Cn1c(CNC(=O)C(Cc2ccccc2)NC(=O)c2cccc(F)c2)cc(=O)n(C)c1=O (stereo not drawn)	-2.7	-7.0	2.8	2.2	-14.3	-3.5
CCCOC(=O)Cn1c(=O)c2cc3c(=O)n(CC(=O)OCCC)c(=O)c3cc2c1=O	-215.6	-17.7	-5.8	62.5*	-15.1	11.7
CC1C/C(=C/c2ccccn2)C(=O)/C(=C/c2ccccn2)C1 (stereo not drawn)	100.3*	100.5*	90.4*	2.7	94.9*	64.5*
COc1ccc(/C=C2\SC(=S)N(CCCC(=O)N3CCOCC3)C2=O)cc1OC	-0.3	-7.2	1.9	-1.6	3.1	22.3
CC(=O)N1c2ccc(Cl)cc2C2C=CCC2C1c1cccc2ccccc12 (stereo not drawn)	66.1*	10.1	-3.0	23.9	61.7	49.5
CCCCN(CCCC)CCNC(=O)c1cn(C)c2ccc(S(=O)(=O)N3CCCC3)cc2c1=O	0.3	-1.0	3.1	-6.5	-5.7	7.0
COc1ccc(NC2=Nc3ccccc3N3C2=Nc2c(c(C)nn2-c2ccc(C)cc2)C3c2cccnc2)cc1 (stereo not drawn)	14.9	4.0	-30.9	8.9	-3.2	-4.5
CN(C)/C=C1\Oc2ccc3ccccc3c2C1=O	-264.6	-65.7	-27.8	17.8	26.7	13.9
Cc1cc(C2=NNC(=NCCc3ccccc3)SC2)c(C)n1-c1c(C)n(C)n(-c2ccccc2)c1=O	16.9	0.2	2.5	-2.4	7.5	57.4*
Cc1nc2ccc(NC(=O)N3CCCCC3)cc2nc1C	-178.7	-2.1	11.6	50.4*	-24.1	21.0
COCCNC(=O)CN(C(=O)CCC(=O)Nc1ccccn1)c1ccc(F)c(Cl)c1	4.7	-0.6	86.6*	8.8	-8.0	9.7
CCOC(=O)c1cc([N+](=O)[O-])sc1NC(=O)CC	5.4	7.3	0.6	1.7	7.7	99.1*
COc1ccccc1OCC(O)Cn1c(=N)n(Cc2ccccc2)c2ccccc21 (stereo not drawn)	32.5	19.9	-4.0	-5.6	87.3*	6.5
CCC1CCCCN1C(=O)c1ccc2c(c1)C(=O)N(c1ccc(C)cc1)C2=O (stereo not drawn)	9.1	11.6	-3.4	2.4	13.2	10.0
COc1cc(/C=C2/SC(=S)NC2=O)ccc1OS(=O)(=O)c1ccc(C)cc1	40.8	7.2	0.6	58.9*	4.7	40.1
CCn1nc(C)cc1C(=O)N1CCCC(C(=O)c2ccc(OC)cc2C)C1 (stereo not drawn)	14.7	8.9	0.9	-0.7	18.8	-4.2
Cc1nonc1OCCNc1ccc([N+](=O)[O-])cc1[N+](=O)[O-]	64.6*	25.1	6.1	6.7	-13.5	1.7
Cn1nc(-c2ccc(Cl)cc2)c2cc(C(=O)N3CCN(c4ccccc4)CC3)sc21	3.8	23.5	-6.9	10.2	21.8	-8.3
O=C(N/N=C\c1ccccn1)C1COc2cc3ccccc3cc2O1 (stereo not drawn)	3.6	-3.3	-3.9	-10.6	-6.2	73.4*
O=C(Nc1nnc(SCc2ccc(F)cc2)s1)c1ccccn1	64.6*	0.6	45.0*	32.8	76.5	-15.6
SMILES	Peg3 promoter	MITF TRPM1 inh	EBV LMP1 NFkB	TROY signal inh	Shn3 3UTR inh	TWEAK-Fn14 inh
NCC12CC3CC(C1)CC(c1ccc(Br)cc1)(C3)C2	103.8*	-6.6	1.3	-64.9	47.8	-54.6
CCCCN(C(=O)c1ccc(NC2CC2)c([N+](=O)[O-])c1)c1c(N)n(CCCC)c(=O)[nH]c1=O	6.0	2.6	3.9	9.8	3.2	9.2
CN(C)CCN(Cc1cc2cc3c(cc2nc1Cl)OCO3)C(=O)c1ccco1	13.9	5.4	1.6	4.3	1.2	36.3
Cc1cc2ncn(-c3ncccc3[N+](=O)[O-])c2cc1C	19.3	-2.1	4.1	7.4	8.5	-4.2
O=C(O)c1cc(Cl)c(Cl)cc1C(=O)NCc1ccco1	-1.8	8.8	6.8	8.0	-5.9	-18.6
Cc1cc(S(=O)(=O)NCc2ccccc2)ccc1OCC(=O)NCc1ccccn1	12.4	-1.3	2.0	-15.1	8.5	30.6
COc1ccc(C2CC(c3ccccc3)=NN2C(=O)COC(=O)c2ccc(Cl)nc2)cc1 (stereo not drawn)	-68.5	-4.1	1.5	-109.6	-6.0	-64.8
O=C(Nc1ccc(-c2csc(Nc3cccc(C(F)(F)F)c3)n2)cc1)c1ccccc1	26.5	16.5	-11.1	-1.7	46.1	64.8*
O=C(O)c1ccc(CNC(=O)C2CCCN2C(=O)OCc2ccccc2)cc1 (stereo not drawn)	-11.0	-3.3	4.0	-19.5	0.3	-13.4
CCCCn1c(SCC(=O)Nc2cccc(OC)c2)nc2ccc(N3CCOCC3)cc2c1=O	0.2	-2.0	-3.7	61.6*	-2.9	32.3
CCOC(=O)c1ccc2c(c1)N(CC#N)C(=O)C(C)(C)O2	-2.2	-1.4	2.4	-7.5	-2.8	3.1
COc1ccc2cc(Br)ccc2c1CC(=O)NCCCN1CCOCC1	13.8	-0.5	-2.0	13.3	-44.7	7.7
Cc1ccc(S(=O)(=O)N2CCOCC2)cc1NC(=O)CSc1nnc(C2CC2)n1C1CC1	-5.0	3.1	-1.8	1.8	-6.8	-5.5
COc1nccnc1NS(=O)(=O)c1ccc(NCc2ccccc2O)cc1	-2.0	-0.2	1.6	11.0	-3.4	29.4
O=C(O)C1CC=CCC1C(=O)N1CC=C(c2ccccc2)CC1 (stereo not drawn)	18.3	-0.4	19.2	41.9	-8.5	78.2*
COc1ccccc1C(=O)Nc1ccnn1C1CCN(Cc2ccc3nonc3c2)CC1	22.5	4.7	0.7	7.4	8.1	-5.1
Cc1ccc(C2c3c(oc4ccccc4c3=O)C(=O)N2c2nncs2)cc1 (stereo not drawn)	-1.4	-8.1	-11.9	12.5	10.8	2.3
Cc1cccc(CS(=O)(=O)c2ncc(Cl)c(C(=O)Nc3nnc(C(C)C)s3)n2)c1	106.5*	76.5*	56.3*	55.0*	95.5*	100.8*
COc1cccc(N2CCN(C(=S)Nc3ccccc3)CC2)c1	110.2*	-3.2	7.3	-16.8	15.9	-10.5
CC(=O)Nc1cccc(C(=O)/C=C/c2ccc(Br)cc2)c1	101.4*	39.1	4.1	24.7	9.5	66.7*
Cc1ccccc1NC(=O)c1c([N+](=O)[O-])c(C(C)(C)C)nn1C	1.1	-5.2	55.3*	9.2	16.7	6.5
CCN(CC)S(=O)(=O)c1cccc(-n2c(O)c(C=Nc3ccccc3C(=O)O)c3ccccc3c2=O)c1	23.7	53.5	57.6*	41.8	-18.4	52.5*
O=C(NCCN1C(=O)S/C(=C\c2ccc(Cl)c(Cl)c2)C1=O)c1cnccn1	23.4	-3.0	1.4	11.7	15.8	7.2
O=C1CCC(=O)N1c1ccc(-c2nc3ccccc3s2)cc1	-86.0	15.6	0.7	82.7*	-26.9	90.4*
Cc1cc(C)c(S(=O)(=O)Nc2ncn[nH]2)cc1C	11.5	0.9	4.7	-1.1	12.7	8.0
